Assay outcomes from PubChem.
TDP1 cell noCPT: qHTS for Inhibitors of human tyrosyl-DNA phosphodiesterase 1 (TDP1): qHTS in cells in absence of CPT. DT40 Tdp1-/- hTDP1 cells, no CPT, ATP luminescence, 48 h. Potency, µM (doses to about 46.2 µM), for inactives: at the top dose activity change, negative = growth inhibition, hits mostly inhibitors. 420,000 compounds, 15% hits. AID 686978, 2013; also: potency is read from the fitted curve at half-maximal effect; % is scaled to controls: 0 for no effect and ±100 for the full control effect; nearly all actives have a fitted effect of over 55% in size
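Luminescent ATP content (CellTiter-Glo) served as the growth readout. Knockout chicken DT40 cells expressing human TDP1 were exposed to compounds without camptothecin for a minimum 48 hr at 37 °C.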
TGFb inhibitor: qHTS for Inhibitors of TGF-b; 410,000 compounds, 1.2% hits; AID 588855, 2011; Potency, µM (series often up to 46.1 µM), for the others: at the top dose activity, negative = inhibition, hits mostly inhibitors; HepG2 CAGA-GFP TGF-b/SMAD3 reporter, GFP fluorescence, 18 h; TGF-beta stimulated, 500 pg/mL final; also: potency is read from the fitted curve at half-maximal effect; % is scaled to controls: 0 for no effect and ±100 for the full control effect; nearly all actives have a fitted effect of over 65% in size
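Cell-based qHTS in HEPG2 carrying a CAGA-GFP Smad reporter; compounds added before 500 pg/mL final TGF-beta, 18 h incubation at 37 degrees C, GFP fluorescence quantified per cell by imaging cytometry.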
TDP1 cell CPT: qHTS for Inhibitors of human tyrosyl-DNA phosphodiesterase 1 (TDP1): qHTS in cells in presence of CPT; chicken DT40 Tdp1-/-;hTDP1 cells + 20 nM CPT, ATP luminescence, 48 h; Potency, µM (highest dose often 46.2 µM), for inactives: at the highest dose activity change, negative = growth inhibition, actives largely listed as inhibitors; 420,000 compounds, 12% hits; AID 686979, 2013; also: potency is read from the fitted curve at half-maximal effect; % is scaled to controls: 0 for no effect and ±100 for the full control effect; nearly all actives have a fitted effect of over 55% in size
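Cell growth measured by CellTiter-Glo luminescence after a minimum 48 h, 37 C compound exposure with 20 nM CPT in Tdp1-knockout DT40 cells stably expressing hTDP1, seeded 400/well; qHTS titration format.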
TDP1 inh: qHTS Assay for Inhibitors of Tyrosyl-DNA Phosphodiesterase (TDP1) | Tyrosyl-DNA phosphodiesterase 1 (Homo sapiens), Q9NUW8 | recombinant TDP1, AlphaScreen DNA substrate cleavage | Potency, µM (top dose mostly 130 µM), for inactives: at the highest dose activity change, negative = inhibition, usual class: inhibitors | 350,000 compounds, 0.28% hits | AID 485290, 2010; also: potency is read from the fitted curve at half-maximal effect; % is scaled to controls: 0 for no effect and ±100 for the full control effect; nearly all actives have a fitted effect of over 40% in size
Target sequence (Q9NUW8 whole entry, looked up): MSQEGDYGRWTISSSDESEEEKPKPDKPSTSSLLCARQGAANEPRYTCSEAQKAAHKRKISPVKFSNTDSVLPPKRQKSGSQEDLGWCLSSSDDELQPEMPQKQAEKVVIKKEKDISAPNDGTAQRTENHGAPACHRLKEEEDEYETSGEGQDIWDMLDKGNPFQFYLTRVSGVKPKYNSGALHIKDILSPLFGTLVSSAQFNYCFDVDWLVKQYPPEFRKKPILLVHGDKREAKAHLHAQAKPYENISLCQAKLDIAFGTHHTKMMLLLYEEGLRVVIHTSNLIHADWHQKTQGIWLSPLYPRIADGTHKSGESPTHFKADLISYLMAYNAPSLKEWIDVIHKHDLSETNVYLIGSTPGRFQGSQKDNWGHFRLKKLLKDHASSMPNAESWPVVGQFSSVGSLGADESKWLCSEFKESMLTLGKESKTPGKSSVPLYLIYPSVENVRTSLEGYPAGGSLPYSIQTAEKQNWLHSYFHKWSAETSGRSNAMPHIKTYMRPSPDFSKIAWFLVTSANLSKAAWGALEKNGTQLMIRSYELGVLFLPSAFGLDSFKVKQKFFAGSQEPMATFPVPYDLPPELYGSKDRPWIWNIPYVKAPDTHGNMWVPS
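Enzyme-compound mixtures sat 15 min at room temperature, followed by a 5 min reaction with 15 nM final substrate and 10 min with AlphaScreen beads. Recombinant human Tdp1 was used at 1 nM final.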
HepG2 tox: qHTS for Inhibitors of TGF-b: Cytotox Counterscreen; HepG2 CAGA-GFP viability, ATP luminescence, 18 h; Potency, µM (series often up to 46.1 µM), without a hit: at the top dose activity change, negative = cytotoxicity, most hits filed as cytotoxic; 410,000 compounds, 0.76% hits; also: potency is read from the fitted curve at half-maximal effect
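HepG2 CAGA-GFP cells (1000/well, DMEM with 1% FBS) received compound, then TGF-beta at 500 pg/mL final, and were incubated 18 hours at 37 degrees C. Viability was read by CellTiter-Glo luminescence. Media-only wells were set as complete cell-killing and DMSO as no toxicity.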
IL1B secr inh: qHTS for Inhibitors of Inflammasome Signaling: IL-1-beta AlphaLISA Primary Screen. THP-1 LPS/ATP IL-1B secretion, AlphaLISA, 16 h; active compounds read low. activity change, % at 57.5 µM. 360,000 compounds, 4.7% hits; in the data active = activity change below about -50%; inconclusive = mostly about -30% to -49%; also: % is scaled to controls: 0 for no effect and ±100 for the full control effect
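Secreted IL-1B measured by AlphaLISA bead assay after 16 h compound exposure of THP-1 cells; compounds (final up to 57.5 uM) added 1 h before LPS (250 ng/mL) and ATP (1.25 mM) stimulation; lower signal means less secretion.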
* marks the source's active call; other numbers are inactive results; ? = inconclusive; . = no result shown; [ ] = remark or other dose. The list is not random: actives were taken first. Their share in the collection is about 19%. Unless noted, calls follow the shape of the dose curve; as a rule, active = well fitted curve in the direction sought with a large enough effect; inconclusive = small, poorly fitted or top-dose-only effect, or another doubt; inactive = no such curve, though single readings can be large; an effect the other way counts as inactive or inconclusive.

SMILES	TDP1 cell noCPT	TGFb inhibitor	TDP1 cell CPT	TDP1 inh	HepG2 tox	IL1B secr inh
Cc1ccccc1OCCNC(=O)/C=C/c1ccc([N+](=O)[O-])cc1	?	4%	1%	0%	5%	-70*
Cc1ccc(N(C)C(=O)CC(C)S(=O)(=O)c2ccc3c(c2)NC(=O)CO3)cc1 (centres undefined)	?	?	-7%	-3%	-15%	24
COc1cc2c(cc1OC)CN(C(=O)c1oc3ccccc3c1C)CC2	23µM*	?	21µM*	5%[0.0935 µM]	-13%	-11
Cc1ccc(C)c(OCC(O)CN2CCC(C)CC2)c1C (centres undefined)	21µM*	11%	?	-2%	-24%	24
CCC(=O)N1c2ccccc2C(C)(c2ccccc2)CC1(C)C (centres undefined)	-28%	-2%	-16%	.	-1%	.
CCC1=Nc2cc(C(=O)NC3CCCC3)ccc2Sc2ccc(Cl)cc21	0.92µM*	?	0.92µM*	2%[12.3 µM]	-39%	.
Cc1cccn2c(=O)c3cc(C(=O)NCc4ccco4)c(=N)n(CCc4ccccc4)c3nc12	15µM*	-1%	-96%	2%	-39%	-85*
O=c1c(C(c2nnnn2C2CCCCC2)N2CCCCC2)coc2ccc(Cl)cc12 (centres undefined)	21µM*	5%	?	-6%	-11%	-19
CCCc1cc(=O)oc2c3c(c4c(c12)OC(C)(C)C=C4)OC(C)C(C)C3O (centres undefined)	6.5µM*	?	8.2µM*	0%	7.9µM*	-71*
CCC(C)O (centres undefined)	.	.	.	8%	.	.
COc1ccc(CCn2c(C3CCCCC3)nc3c(c(=O)c4ccccc4n3C)c2=O)cc1OC	?	-25%	?	0%	-2%	5
Cc1ccc(C)c(NC(=O)c2sc(Cl)nc2-c2ccccc2)c1	?	-10%	?	-12%	-6%	8
Cc1cc(OCC(=O)Nc2ccccc2N2CCOCC2)c(C(C)C)cc1Cl	15µM*	?	16µM*	-5%	-20%	-12
CCOC(=O)c1ccc(NS(=O)(=O)c2ccc3c(c2)oc(=O)n3C)cc1	?	-1%	3.7µM*	3%	-9%	8
COCCNC(=O)c1onc(CSc2cccc(OC)c2)c1C(=O)NCCOC	1%	-6%	2%	.	1µM*	7
Cc1c(C(=O)N2CC[C@@H]3CCCC[C@H]3C2)sc2ncnc(NCCc3ccccn3)c12	?	.	-12%[9.04 µM]	.	.	.
C=CCn1c(Oc2cc(C)ccc2C)nc2c1c(=O)n(C)c(=O)n2C	16µM*	-20%	15µM*	3%	5%	-1
COCCCn1[nH]c2c3c(ccc2c1=O)C(=O)c1ccccc1C3=O	16µM*	?	16µM*	5%	-93%	-18
CCc1nc2ccccc2c(C(=O)OCC(=O)C(C)(C)C)c1C	18µM*	-8%	?	-3%	-47%	15
COC(=O)c1ccc(C(NC(=O)OCc2ccccc2)/C(=C/[C@@H](C)C(=O)N(C)Cc2cccnc2)c2cccnc2)cc1 (some centres undefined)	.	.	.	6%	.	.
CCCN(CCC)CCCNC(=O)c1cc2cc3ccc(Cl)cc3nc2o1	?	13%	?	.	-14%	-7
NCCCCCc1nnc(SC/C=C/c2ccccc2)o1	23µM*	?	18µM*	-4%	-20%	-1
CCC(C)n1c(SCc2ccc(C(C)(C)C)cc2)nc2ccsc2c1=O (centres undefined)	13µM*	4%	13µM*	0%	-7%	.
CC(=O)Nc1cccc(NC(=O)CSc2nc(C3CC3)nc3ccccc23)c1	7.3µM*	-19%	4.1µM*	.	-21%	-79*
O=C(COc1nsnc1N1CCOCC1)Nc1ccc(Br)cc1	21µM*	-16%	?	2%[0.0935 µM]	-25%	-10
SMILES	TDP1 cell noCPT	TGFb inhibitor	TDP1 cell CPT	TDP1 inh	HepG2 tox	IL1B secr inh
COc1ccccc1/C=C/c1nc2ccccc2[nH]1	14µM*	0%	?	.	8.9µM*	.
O=c1oc2c(O)c(O)cc3c(=O)oc4c(O)c(O)cc1c4c23	-4%	6%	?	0.1µM*	2%	-51*
Cc1cccc(NC(=O)CCCCCn2c(=O)[nH]c3ccsc3c2=O)c1	?	-11%	2%	2%	2%	.
O=C(C1COc2ccccc2O1)N(Cc1cccnc1)c1nc2ccc(Cl)cc2s1 (centres undefined)	-10%	1%	-3%	0%	-15%	.
CC(O)(COc1ccccc1)c1ccc2c(c1)CN(Cc1cccn1-c1ccccn1)CCO2 (centres undefined)	16µM*	.	-11%[9.04 µM]	.	.	.
COc1ccc(-c2cc3nc(NCCCN(C)C)n(C)c(=O)c3s2)c(C)c1	?	?	?	.	3.5µM*	-21
COc1ccc(CCNC(=O)c2ccc(=O)[nH]c2)cc1OC	2%	2%	7%	.	-3%	21
CCC(C)[C@H]1CNCCN1CCCc1cc(OC)c(OC)c(OC)c1 (some centres undefined)	3%	3%	6%	-18%	6%	11
CCn1c(C(=O)NCc2ccccc2)cc2sc(Cl)cc21	?	?	?	2%	-31%	.
CCn1cc(S(=O)(=O)c2cc(C)cc(C)c2)c(=O)c2cc(F)c(N3CCCCC3)cc21	21µM*	?	?	-4%	-20%	.
C[C@@]12C[C@@H](O)[C@H]3[C@@H](CCC4=CC(=O)CC[C@]43C)[C@H]1CC[C@H]2C(=O)CO	.	.	.	-2%[21 µM]	.	.
